Assay [1] addresses Lysosomal acid glucosylceramidase (Homo sapiens) (UniProt P04062). The assay can be described thus: Glucocerebrosidase-p2 (AID 348; in the data active = potency below about 10 µM; note: potency is the fitted concentration of half-maximal effect). Particulars: purified GBA, blue fluorogenic substrate, 40 min. An outline of the steps:
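Compounds titrated from 0.6 nM upwards against 0.2 nM enzyme in pH 5.9 citric acid/KH2PO4, taurocholate, tween-20; blue fluorogenic substrate 80 uM, 40 min room temperature, stopped and read Ex 365/Em 440 for AC50.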

Assay [2] concerns the target Cytochrome P450 1A2 (Homo sapiens) (UniProt P05177). The assay can be described thus: p450-cyp1a2 (AID 410; calls by dose curve; note: potency is the fitted concentration of half-maximal effect). The conditions noted are these: recombinant CYP1A2, luciferin-ME demethylation, luminescence; series mostly up to 11.4 µM. A digest of the protocol: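 Human CYP1A2 (20nM) demethylated Luciferin-ME at its Km (100uM) in 100mM KPO4. After 10 min compound preincubation, NADPH regeneration ran the reaction 60 min at room temperature. Luciferin was read by luminescence, normalized to 57 uM furafylline.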

Assay [3] in a line: NFAT Signaling Pathway (AID 444).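 Note: carbachol stimulus at about its EC50 of 1 µM final; % is set by controls: 0 for no effect and ±100 for the full control effect.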 Particulars: Jurkat NFAT-bla M1, carbachol, beta-lactamase ratio, 5 h; at 7.69 µM (top of the series) unless noted. An outline of the steps: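 Jurkat cells with NFAT-driven β-lactamase reporter and co-expressed M1 receptor, stimulated with carbachol (final 1 uM, ~EC50), compound titration, 5 h at 37 °C. CCF4 loaded 1 h at RT; 460/530 nm ratio gave %activity and AC50.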

The nature of assay [4]: Stat Signaling Pathway (AID 446).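 Note: ME-180 cervical cancer cells given 40 pM IL-6 alongside compound; SIE-controlled beta-lactamase reporter measured as 460/530 nm FRET emission ratio; % is set by controls: 0 for no effect and ±100 for the full control effect.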 Particulars: ME-180 SIE beta-lactamase reporter, IL-6 stimulated, 5 h; at 7.69 µM (top of the series) unless noted. A digest of the protocol:
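ME-180 cells carrying a SIE-driven beta-lactamase reporter are stimulated with 40 pM IL-6 for 5 h at 37C in the presence of compound. The 460/530 nm FRET substrate ratio is read after 2.5 h at RT. Data are normalised to 300 pM IL-6 and to 125 nM JAK inhibitor controls.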

In assay [5] the target is Glucocorticoid receptor (Homo sapiens) (UniProt P04150). The assay can be described thus: GR-GFP Redistribution (AID 450;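 active = compounds whose dose series gives a full or clear partial fitted curve of increased nuclear translocation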; note: potency is the fitted concentration of half-maximal effect). The conditions noted are these: U2OS GR-GFP nuclear translocation, laser cytometry, 2 h.
Sequence of Glucocorticoid receptor (Homo sapiens) (P04150 whole entry, looked up): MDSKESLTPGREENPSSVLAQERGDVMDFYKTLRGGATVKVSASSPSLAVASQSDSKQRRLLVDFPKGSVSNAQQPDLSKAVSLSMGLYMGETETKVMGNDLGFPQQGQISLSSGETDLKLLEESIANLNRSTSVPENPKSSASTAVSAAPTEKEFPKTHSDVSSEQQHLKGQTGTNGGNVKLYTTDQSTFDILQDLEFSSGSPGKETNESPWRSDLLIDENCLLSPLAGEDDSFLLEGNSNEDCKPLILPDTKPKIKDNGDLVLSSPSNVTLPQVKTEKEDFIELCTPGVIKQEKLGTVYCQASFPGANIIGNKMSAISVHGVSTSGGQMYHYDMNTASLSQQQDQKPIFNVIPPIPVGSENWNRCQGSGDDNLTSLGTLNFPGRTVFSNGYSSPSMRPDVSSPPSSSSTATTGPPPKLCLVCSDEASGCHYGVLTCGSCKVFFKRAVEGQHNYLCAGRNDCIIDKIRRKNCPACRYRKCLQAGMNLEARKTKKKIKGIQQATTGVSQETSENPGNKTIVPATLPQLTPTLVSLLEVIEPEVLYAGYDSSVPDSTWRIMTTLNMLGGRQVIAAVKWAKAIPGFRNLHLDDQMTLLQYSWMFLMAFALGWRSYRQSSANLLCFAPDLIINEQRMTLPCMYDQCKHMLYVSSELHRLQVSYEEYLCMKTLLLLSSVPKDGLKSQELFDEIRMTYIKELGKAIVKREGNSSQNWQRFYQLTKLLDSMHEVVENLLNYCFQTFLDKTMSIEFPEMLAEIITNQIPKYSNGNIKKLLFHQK
Assay [6] shares this target. The assay can be described thus: GR-EFC Redistribution (AID 451; calls by dose curve; note: potency is the fitted concentration of half-maximal effect). Particulars: CHO-K1 GR-EFC translocation, beta-gal luminescence, 2 h. An outline of the steps:
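CHO-K1 cells expressing nuclear EA and GR-ED fragments of b-gal; compounds titrated up to 46 uM final, 2 h at 37 C. GR nuclear translocation read as complemented b-gal luminescence after 1 h RT detection.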

The target of assay [7] is Mitogen-activated protein kinase 10 (Mus musculus) (UniProt Q61831). Nature of the assay: JNK3 AlphaScreen Assay (AID 530).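 Note: kinase came from lysate of stimulated human HepG2 cells; signal reports phosphorylation of biotinylated GST-cJun 1-79 at Ser73 with 10 µM ATP; % is set by controls: 0 for no effect and ±100 for the full control effect.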 Particulars: JNK3 lysate, c-Jun phosphorylation; series mostly up to 11.4 µM. An outline of the steps:
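qHTS format: compounds tested as titrations against IL-1beta/TNF-alpha-activated HepG2 lysate JNK3 with biotin-GST-cJun substrate and 10 uM ATP at room temperature. Loss of anti-phospho-cJun AlphaScreen signal indicates inhibition.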
On the technique in general: In Alpha technology, singlet oxygen from a donor bead excites a nearby acceptor bead.

Assay [8] addresses Cytochrome P450 3A4 (Homo sapiens) (UniProt P08684). The assay can be described thus: qHTS Assay for Activators of Cytochrome P450 3A4 (AID 885; active = well fitted curve in the direction sought with a large enough effect; an effect the other way counts as inactive or inconclusive; note: nearly all actives have a fitted effect of over 65% in size). Particulars: recombinant CYP3A4, Luciferin-PPXE luminescence, 60 min; series mostly up to 11.4 µM. A digest of the protocol: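 Human CYP3A4 (20 nM) with Luciferin-PPXE at 25 uM (its KM) in 200 mM KPO4; 10 min compound preincubation, then NADPH regeneration and 60 min reaction at RT. Luciferin read by luminescence; normalized to 57 uM ketoconazole full inhibition.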
In general terms: qHTS replaces the single test concentration by a dilution series.

Assay [9] has as its target Cytochrome P450 2C19 (Homo sapiens) (UniProt P33261). Nature of the assay: qHTS Assay for Inhibitors and Substrates of Cytochrome P450 2C19 (AID 899; active = well fitted curve in the direction sought with a large enough effect; an effect the other way counts as inactive or inconclusive; note: potency is the fitted concentration of half-maximal effect; nearly all actives have a fitted effect of over 60% in size). The conditions noted are these: recombinant CYP2C19, luciferin-H EGE luminescence; series mostly up to 11.4 µM. A digest of the protocol:
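5 nM human CYP2C19 with 10uM Luciferin-H EGE (at KM) in 50mM KPO4, compound preincubated 10 min at 37C, then NADPH regeneration for 60 min at 37C. Luciferin read by luminescence after detection reagent; normalized to 57uM ketoconazole as full inhibition.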

Assay [10] deals with 3',5'-cyclic-AMP phosphodiesterase 4B (Homo sapiens) (UniProt Q07343). The assay can be described thus: qHTS Assay for Inhibitors of PDE-IV (AID 607; active = well fitted activation curve with a large enough effect in the main read-out, with a control signal flat, not every such curve was filed as active; note: % of control where 0% means no effect). Particulars: HEK293 ACTOne CNG channel cells, membrane potential fluorescence; series mostly up to 22.9 µM. A digest of the protocol:
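HEK293 ACTOne cells with CNG channel (1000/well), endogenous PDE4; membrane potential dye, compounds up to 22.9 uM final. Fluorescence Ex 535/Em 590; RO 20-1724 (100 uM final) as reference.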

The target in assay [11] is Cytochrome P450 2D6 (Homo sapiens) (UniProt P10635). The assay can be described thus: qHTS Assay for Inhibitors and Substrates of Cytochrome P450 2D6 (AID 891; active = well fitted curve in the direction sought with a large enough effect; an effect the other way counts as inactive or inconclusive; note: potency is the fitted concentration of half-maximal effect; nearly all actives have a fitted effect of over 60% in size). The conditions noted are these: recombinant CYP2D6, luciferin-ME EGE luminescence; series mostly up to 11.4 µM. A digest of the protocol: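 Human CYP2D6 (5 nM) with 30 uM Luciferin-ME EGE (at Km) in 100 mM KPO4, compound preincubated 10 min, then NADPH regeneration system for 60 min at room temperature. Luciferin read by luminescence; normalized to 1.43 uM quinidine.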
Sequence of Cytochrome P450 2D6 (Homo sapiens) (P10635 whole entry, looked up): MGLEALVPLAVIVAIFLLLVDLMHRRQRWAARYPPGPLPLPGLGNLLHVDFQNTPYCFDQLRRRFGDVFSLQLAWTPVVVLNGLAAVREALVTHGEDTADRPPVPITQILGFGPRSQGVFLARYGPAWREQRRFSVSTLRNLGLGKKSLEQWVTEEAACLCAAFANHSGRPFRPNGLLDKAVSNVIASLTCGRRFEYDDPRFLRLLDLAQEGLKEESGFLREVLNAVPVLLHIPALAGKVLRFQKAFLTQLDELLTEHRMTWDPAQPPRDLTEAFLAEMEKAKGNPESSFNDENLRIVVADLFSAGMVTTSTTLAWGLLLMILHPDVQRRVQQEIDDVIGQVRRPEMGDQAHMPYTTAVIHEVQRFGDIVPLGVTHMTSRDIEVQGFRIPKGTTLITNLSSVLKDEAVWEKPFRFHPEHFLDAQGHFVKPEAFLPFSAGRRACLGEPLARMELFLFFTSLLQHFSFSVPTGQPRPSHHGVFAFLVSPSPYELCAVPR

Assay [12] deals with Cytochrome P450 2C9 (Homo sapiens) (UniProt P11712). Nature of the assay: qHTS Assay for Inhibitors and Substrates of Cytochrome P450 2C9 (AID 883; active = well fitted curve in the direction sought with a large enough effect; an effect the other way counts as inactive or inconclusive; note: potency is the fitted concentration of half-maximal effect; nearly all actives have a fitted effect of over 60% in size). Particulars: recombinant CYP2C9, luciferin-H luminescence, 60 min; series mostly up to 11.4 µM. A digest of the protocol: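 Human CYP2C9 (10nM) with Luciferin-H at 100uM (its KM) in 25mM KPO4; compound preincubated 10 min at 37C, then NADPH regeneration for 60 min at 37C. Luciferin read by luminescence after detection reagent; normalized to 57uM sulphaphenazole as full inhibition.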
Sequence of Cytochrome P450 2C9 (Homo sapiens) (P11712 whole entry, looked up): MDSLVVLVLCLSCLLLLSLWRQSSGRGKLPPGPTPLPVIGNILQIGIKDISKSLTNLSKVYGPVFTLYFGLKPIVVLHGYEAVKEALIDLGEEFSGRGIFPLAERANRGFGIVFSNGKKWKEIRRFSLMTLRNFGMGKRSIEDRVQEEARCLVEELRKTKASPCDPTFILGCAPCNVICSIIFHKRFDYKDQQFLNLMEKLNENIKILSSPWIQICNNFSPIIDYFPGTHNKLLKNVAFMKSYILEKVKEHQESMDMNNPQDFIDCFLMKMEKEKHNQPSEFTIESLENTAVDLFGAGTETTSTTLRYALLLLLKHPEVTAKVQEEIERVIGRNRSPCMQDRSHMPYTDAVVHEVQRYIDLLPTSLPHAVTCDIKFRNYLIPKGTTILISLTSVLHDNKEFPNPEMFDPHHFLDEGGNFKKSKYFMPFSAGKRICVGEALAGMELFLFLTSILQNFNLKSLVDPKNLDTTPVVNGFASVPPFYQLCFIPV

Assay [13] in a line: qHTS Assay for Identification of Small Molecule Agonists for Hypoxia Response Element Signaling Pathway (AID 914; active = well fitted activation curve with a large enough effect in the signal ratio, with a control signal flat, not every such curve was filed as active; the % refers to the signal ratio; note: potency is the fitted concentration of half-maximal effect). The conditions noted are these: ME-180 (cervical carcinoma) HRE-bla reporter, beta-lactamase ratio, CoCl2, 17 h; activation: stronger effect = higher value. A digest of the protocol: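 Reporter activity (beta-lactamase, CCF4 460nm/530nm ratio) in HRE-bla ME-180 cells is recorded after 17 h compound exposure with EC50 CoCl2 at 37 degrees Celsius. AC50 values come from titration data.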

Data on eight compounds can be found in PubChem BioAssay (NCATS).

Unmarked numbers belong to inactive results. Results filed as inconclusive are left out. Calls of active or inactive are those of the source. Unless noted, calls come from the whole dose curve; as a rule, active = well fitted curve in either direction with a large enough effect (not every such curve was filed as active); inconclusive = small, poorly fitted or top-dose-only effect, or another doubt; inactive = flat fitted curve, though single readings scatter. A value given as a limit tells only on which side of the number the result lay.

Sequence of Cytochrome P450 1A2 (Homo sapiens) (P05177 whole entry, looked up): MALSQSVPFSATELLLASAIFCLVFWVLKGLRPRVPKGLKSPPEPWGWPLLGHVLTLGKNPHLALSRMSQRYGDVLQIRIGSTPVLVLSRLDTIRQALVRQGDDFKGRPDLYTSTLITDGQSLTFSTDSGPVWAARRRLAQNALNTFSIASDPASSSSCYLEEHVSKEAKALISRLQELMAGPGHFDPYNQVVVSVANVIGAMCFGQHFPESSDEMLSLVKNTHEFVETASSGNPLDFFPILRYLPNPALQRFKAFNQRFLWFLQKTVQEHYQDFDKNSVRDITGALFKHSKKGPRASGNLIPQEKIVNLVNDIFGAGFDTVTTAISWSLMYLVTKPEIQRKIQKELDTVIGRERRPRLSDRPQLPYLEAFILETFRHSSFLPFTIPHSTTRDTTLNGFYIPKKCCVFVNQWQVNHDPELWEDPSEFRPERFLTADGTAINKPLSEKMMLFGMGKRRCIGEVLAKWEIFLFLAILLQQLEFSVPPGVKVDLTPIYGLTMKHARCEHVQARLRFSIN
Sequence of Cytochrome P450 2C19 (Homo sapiens) (P33261 whole entry, looked up): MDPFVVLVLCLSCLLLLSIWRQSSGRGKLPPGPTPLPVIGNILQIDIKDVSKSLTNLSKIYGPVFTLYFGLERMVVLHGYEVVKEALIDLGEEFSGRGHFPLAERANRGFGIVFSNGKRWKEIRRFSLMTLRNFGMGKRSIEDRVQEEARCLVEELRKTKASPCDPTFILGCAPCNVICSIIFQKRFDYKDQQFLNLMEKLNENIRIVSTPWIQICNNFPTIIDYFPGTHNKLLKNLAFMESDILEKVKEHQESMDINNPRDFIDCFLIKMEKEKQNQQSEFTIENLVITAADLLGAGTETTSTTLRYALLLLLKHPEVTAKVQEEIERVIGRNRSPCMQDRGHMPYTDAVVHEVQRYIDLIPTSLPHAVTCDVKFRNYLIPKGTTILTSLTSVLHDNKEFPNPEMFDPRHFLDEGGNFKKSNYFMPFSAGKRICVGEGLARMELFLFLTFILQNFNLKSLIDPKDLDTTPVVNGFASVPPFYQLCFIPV
Sequence of Cytochrome P450 3A4 (Homo sapiens) (P08684 whole entry, looked up): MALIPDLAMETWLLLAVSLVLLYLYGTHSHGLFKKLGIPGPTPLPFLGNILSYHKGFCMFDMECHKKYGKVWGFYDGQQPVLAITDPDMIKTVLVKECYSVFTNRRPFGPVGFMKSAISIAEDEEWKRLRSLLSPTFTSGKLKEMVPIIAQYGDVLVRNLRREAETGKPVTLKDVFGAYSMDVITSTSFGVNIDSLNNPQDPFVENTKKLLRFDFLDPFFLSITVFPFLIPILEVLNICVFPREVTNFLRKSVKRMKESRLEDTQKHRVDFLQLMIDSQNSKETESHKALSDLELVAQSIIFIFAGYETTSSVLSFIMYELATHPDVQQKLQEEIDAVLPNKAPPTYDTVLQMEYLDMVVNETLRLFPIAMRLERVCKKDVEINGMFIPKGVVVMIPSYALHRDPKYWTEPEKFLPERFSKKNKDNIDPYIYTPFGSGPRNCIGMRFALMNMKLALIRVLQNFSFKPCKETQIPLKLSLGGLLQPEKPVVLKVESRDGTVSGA
Sequence of 3',5'-cyclic-AMP phosphodiesterase 4B (Homo sapiens) (Q07343 whole entry, looked up): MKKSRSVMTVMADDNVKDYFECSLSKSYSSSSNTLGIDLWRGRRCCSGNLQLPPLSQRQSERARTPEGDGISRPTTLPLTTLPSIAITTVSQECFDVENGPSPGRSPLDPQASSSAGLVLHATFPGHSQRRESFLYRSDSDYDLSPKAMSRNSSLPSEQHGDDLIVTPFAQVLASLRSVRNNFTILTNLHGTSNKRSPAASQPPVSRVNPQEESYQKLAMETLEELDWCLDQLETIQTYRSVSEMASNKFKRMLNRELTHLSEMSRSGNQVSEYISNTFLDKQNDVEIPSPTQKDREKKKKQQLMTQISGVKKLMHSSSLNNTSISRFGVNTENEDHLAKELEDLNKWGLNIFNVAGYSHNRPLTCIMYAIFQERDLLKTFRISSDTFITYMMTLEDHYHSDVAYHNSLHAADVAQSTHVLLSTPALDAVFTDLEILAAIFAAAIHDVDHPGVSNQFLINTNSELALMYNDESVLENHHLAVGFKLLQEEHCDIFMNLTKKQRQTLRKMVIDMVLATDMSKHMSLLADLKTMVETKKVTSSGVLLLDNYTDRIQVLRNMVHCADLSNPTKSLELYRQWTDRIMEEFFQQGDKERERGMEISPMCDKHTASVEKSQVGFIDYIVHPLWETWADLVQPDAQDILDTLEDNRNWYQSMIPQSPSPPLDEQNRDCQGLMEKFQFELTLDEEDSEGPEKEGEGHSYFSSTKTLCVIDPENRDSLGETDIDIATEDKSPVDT
Sequence of Lysosomal acid glucosylceramidase (Homo sapiens) (P04062 whole entry, looked up): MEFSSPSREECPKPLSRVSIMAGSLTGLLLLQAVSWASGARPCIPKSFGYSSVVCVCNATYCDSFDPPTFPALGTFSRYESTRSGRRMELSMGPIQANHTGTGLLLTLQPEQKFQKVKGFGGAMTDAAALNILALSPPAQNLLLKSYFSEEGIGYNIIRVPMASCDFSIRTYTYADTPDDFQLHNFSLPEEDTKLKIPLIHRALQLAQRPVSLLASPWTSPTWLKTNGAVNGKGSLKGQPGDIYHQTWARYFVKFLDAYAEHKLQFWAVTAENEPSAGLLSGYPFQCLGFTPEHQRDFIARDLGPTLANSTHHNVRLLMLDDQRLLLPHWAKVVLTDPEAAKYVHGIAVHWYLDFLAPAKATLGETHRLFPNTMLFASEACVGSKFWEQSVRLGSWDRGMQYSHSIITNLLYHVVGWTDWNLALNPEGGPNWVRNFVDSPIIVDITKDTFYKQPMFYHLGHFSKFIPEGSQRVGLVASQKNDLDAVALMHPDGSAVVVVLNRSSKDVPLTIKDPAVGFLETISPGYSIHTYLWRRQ

For the compound `COc1ccc(Oc2ncc3nc(CCc4ccccc4)c(=O)n(C4CC4)c3n2)cc1`, the Potency is greater than 11.4 µM in assay [1]; 12.6 µM (active) in [2]; greater than 9.22 µM in [5]; greater than 46 µM in [6]; 1.58 µM (active) in assay [9]. Moreover, in [3], the activity change, negative = inhibition was 5.02%. Also, the activity, negative = inhibition in [4] is -0.549%. Moreover, the Potency result in [7] and in assay [8] was “inactive” each time.

As for `C[C@@H]1CCCN(C[C@@H](O)CN2CCCc3ccccc32)C1`, the Potency in [1] is greater than 11.4 µM; in assay [5] it was greater than 46 µM; in assay [6], greater than 9.22 µM; in [11], 1.58 µM (active). In addition, the Potency result in [2], in assay [7] and in [10] was “inactive” throughout. Besides, the activity change, negative = inhibition in [3] was -7.43%. The activity, negative = inhibition in assay [4] is 11.4%.

As for `O=[N+]([O-])c1ccc(S(=O)(=O)Cc2ccccc2)c2nonc12`, the Potency in assay [1] is greater than 11.4 µM; in [5] it was greater than 46 µM; in [6], greater than 9.22 µM; in assay [12], 0.316 µM (active); in assay [9] it was 3.16 µM (active). Also, the activity change, negative = inhibition in [2] is -5.3% [at 2.29 µM]. For the same compound, the activity, negative = inhibition in assay [4] was -2.97%. Further, the Potency entry in assay [7] and in assay [10] was “inactive” each time.

Take `N#Cc1c(NC(=O)C(F)(F)F)sc2c3c(=O)c4ccccc4c(=O)c=3oc3ccccc3c12`: the Potency in assay [1] is greater than 11.4 µM; in assay [2], 1 µM (active); in assay [5] it was greater than 46 µM; in assay [6], greater than 9.22 µM; in [12], 0.0501 µM (active); in assay [9], 0.501 µM (active). Further, the activity change, negative = inhibition in assay [3] was 13.7%. Moreover, in assay [4], the activity, negative = inhibition was 0.0272%. For the same compound, the Potency entry in assay [7] and in assay [8] was “inactive” each time.

Consider `c1ccc2cc(NCNc3ccc4ccccc4c3)ccc2c1`, for which the Potency in assay [1] was greater than 11.4 µM; in assay [2] it was 0.631 µM (active); in assay [5] it was greater than 46 µM; in [6], greater than 9.22 µM; in assay [12], 3.98 µM (active); in assay [9], 2.51 µM (active). In assay [3], the activity change, negative = inhibition was -15.6%. The activity, negative = inhibition in assay [4] was -2.06%. In addition, the Potency entry in assay [7], in assay [10] and in [8] was “inactive” throughout.

In the case of `Oc1ccc(CNCc2ccccc2)c2cccnc12`, the Potency in assay [1] was greater than 11.4 µM; in assay [5] it was greater than 46 µM; in assay [6] it was greater than 9.22 µM; in [11], 1.58 µM (active). Also, in [3], the activity change, negative = inhibition is -26.9%. In assay [4], the activity, negative = inhibition was 10.2%. Also, the Potency result in [7] and in assay [10] was “inactive” in each case.

Take `CN1CCN(c2ncc3nc(-c4ccccc4)c(=O)n(Cc4ccc(F)cc4)c3n2)CC1`: the Potency in assay [1] is greater than 11.4 µM; in assay [5], greater than 9.22 µM; in assay [6], greater than 46 µM; in [13], 3.16 µM (active). In addition, the Potency entry in assay [2], in assay [7] and in assay [10] was “inactive” throughout.

`CC(C)c1ccc(O)c(O)c(=O)c1` (tested in a mixture with another compound): the Potency was greater than 11.4 µM in [1], greater than 46 µM in assay [5] and greater than 9.22 µM in assay [6]. In addition, the activity, negative = inhibition in assay [4] is 4.84%. Also, the Potency result in [7] and in [10] was “inactive” throughout.
